The record followed here is PubChem BioAssay (NCI).

Common to all, as to assay: NCI-60 one-dose screen, 48 h (100 = growth as untreated, 0 = no growth, -100 = all killed)
In one experiment the test system is HT29 colon. The following applies: 10 µM unless noted.
The test system of the next experiment is SNB-19 CNS. The following applies: 10 µM unless noted.
The next experiment has as its system U251 CNS. The following applies: 10 µM unless noted.
The next experiment deals with PC-3 prostate. The following applies: 10 µM unless noted.
The next experiment deals with SK-MEL-5 melanoma. The following applies: 10 µM unless noted.
The next experiment has as its system UACC-62 melanoma. The following applies: 10 µM unless noted.
For another experiment, the system named is LOX IMVI melanoma. Particulars: 10 µM unless noted.
The next experiment concerns SK-MEL-28 melanoma. Particulars: 10 µM.
For the next experiment, the system named is SK-MEL-2 melanoma. The following applies: 10 µM unless noted.
The test system of the next experiment is SN12C renal. The following applies: 10 µM unless noted.
The next experiment concerns UO-31 renal. Particulars: 10 µM unless noted.
For a further experiment, the system named is TK-10 renal. The following applies: 10 µM unless noted.
For a further experiment, the system named is CAKI-1 renal. The following applies: 10 µM unless noted.
In a further experiment the test system is A498 renal. The following applies: 10 µM unless noted.
For another experiment, the system named is CCRF-CEM leukemia. The following applies: 10 µM unless noted.
For another experiment, the system named is MOLT-4 leukemia. The following applies: 10 µM unless noted.
Another experiment concerns SR leukemia. Particulars: 10 µM unless noted.
A further experiment concerns ACHN renal. The following applies: 10 µM unless noted.
The test system of a further experiment is SNB-75 CNS. The following applies: 10 µM unless noted.
The next experiment deals with EKVX NSCLC. The following applies: 10 µM unless noted.

Molecules are shown by their SMILES. About 83,000 compounds went through this panel and 20% of them were active in at least one assay; those are over-represented in the sample as a whole.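 Single-dose data. Exposure time 48 hours. Values below 10 considered active.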 Unmarked numbers belong to inactive results. Activity calls are given as the source filed them.

Consider `COc1cc(C(=O)O/N=C(\N)Cc2cccc3ccccc23)cc(OC)c1OC`, for which the growth in the experiment on HT29 colon is -74.3% (active); with SNB-19 CNS it was 68.2%; with U251 CNS, -67.8% (active); in the experiment on PC-3 prostate it was 27.6%; in the experiment on SK-MEL-5 melanoma, -97.9% (active); in the experiment on UACC-62 melanoma it was -88.3% (active). The growth is -81.9% (active) with LOX IMVI melanoma; -97% (active) in the experiment on SK-MEL-28 melanoma; -80.9% (active) in the experiment on SK-MEL-2 melanoma; 63% in the experiment with SN12C renal; -44.3% (active) in the experiment with UO-31 renal; -43.8% (active) in the experiment with TK-10 renal. The growth in the experiment on CAKI-1 renal was 22.9%; in the experiment with A498 renal, 44.6%; with CCRF-CEM leukemia it was -5.01% (active); in the experiment on MOLT-4 leukemia it was 1.56% (active); with SR leukemia it was -30.4% (active).
As to `CCOC(=O)C1(Cc2ccccc2)CCN(Cc2cccc(OC)c2O)CC1`, the growth in the experiment on HT29 colon was 22.2%; with SNB-19 CNS it was 14.9%; in the experiment with U251 CNS it was 3.94% (active); in the experiment on PC-3 prostate, 25%; in the experiment on SK-MEL-5 melanoma, -33.4% (active); in the experiment on UACC-62 melanoma, -7.92% (active). For the same molecule, the growth in the experiment on LOX IMVI melanoma was 5.51% (active); in the experiment on SK-MEL-28 melanoma it was 38%; with SK-MEL-2 melanoma it was 9.33% (active); in the experiment on SN12C renal, 10.7%; in the experiment with UO-31 renal it was -11.8% (active); with TK-10 renal it was 36.7%. For the same molecule, the growth was 10.8% in the experiment on ACHN renal; -11.3% (active) in the experiment on CAKI-1 renal; 21.2% in the experiment on A498 renal; 9.78% (active) in the experiment with CCRF-CEM leukemia; 7.58% (active) in the experiment with SR leukemia.
In the case of `Cc1ccc(F)cc1NC(=O)c1cc(Cl)ccc1Nc1ccccc1`, the growth was 17.8% in the experiment with HT29 colon; 53.6% in the experiment on SNB-75 CNS; 42.5% with U251 CNS; 23.2% in the experiment with PC-3 prostate; 70.9% with SK-MEL-5 melanoma; 65.4% in the experiment on UACC-62 melanoma. The growth was 49.4% in the experiment on LOX IMVI melanoma; 89.6% with SK-MEL-28 melanoma; 54.9% with SK-MEL-2 melanoma; 32.1% in the experiment with SN12C renal; 23.7% with UO-31 renal; 63% with TK-10 renal. Also, the growth was 42.3% in the experiment with ACHN renal; 89.1% in the experiment on A498 renal; 45.8% in the experiment with CCRF-CEM leukemia; 29% in the experiment on MOLT-4 leukemia; 44.2% in the experiment on SR leukemia.
For `COc1cccc(/C=C/C(=O)c2c(C)nc3ccccc3c2/C=C/c2ccccc2)c1OC`, the growth is 2.64% (active) in the experiment on HT29 colon; 36.3% in the experiment on SNB-19 CNS; 24% in the experiment on U251 CNS; 43.3% in the experiment with PC-3 prostate; 32.3% in the experiment with SK-MEL-5 melanoma; 28.5% in the experiment with UACC-62 melanoma. Also, the growth in the experiment with LOX IMVI melanoma was -59.4% (active); with SK-MEL-28 melanoma, 44.8%; in the experiment on SK-MEL-2 melanoma, 32.3%; in the experiment with EKVX NSCLC it was 50.8%; with SN12C renal, 31.1%; in the experiment with UO-31 renal it was 48.8%. Further, the growth in the experiment with TK-10 renal is 61.6%; in the experiment on ACHN renal, 31.4%; in the experiment with CAKI-1 renal, 39.2%; in the experiment on A498 renal it was 58.1%; in the experiment with CCRF-CEM leukemia, 13%; with MOLT-4 leukemia, 4.78% (active).
Turning to `COc1ccc(/C=C/C(=O)c2c(C)nc3ccccc3c2/C=C/c2ccccc2)c(OC)c1`, the growth was 62.9% in the experiment on HT29 colon; 92.9% with SNB-19 CNS; 90% with U251 CNS; 75.9% in the experiment on PC-3 prostate; 85.7% in the experiment on SK-MEL-5 melanoma; 62.1% in the experiment with UACC-62 melanoma. Further, the growth was 83.8% in the experiment with LOX IMVI melanoma; 108% in the experiment on SK-MEL-28 melanoma; 95.9% with SK-MEL-2 melanoma; 76.9% in the experiment on EKVX NSCLC; 84.3% with SN12C renal; 61.4% in the experiment with UO-31 renal. For the same molecule, the growth in the experiment on TK-10 renal is 123%; in the experiment on ACHN renal, 79.5%; with CAKI-1 renal, 55.9%; with A498 renal it was 97.3%; in the experiment on CCRF-CEM leukemia, 76.5%; in the experiment on MOLT-4 leukemia, 48.6%.
As to `COc1cc(C2C3=C(COC3=O)N(CCO)c3cc4c(cc32)CCC4)cc(OC)c1O` (configuration not stated), the growth was 0.722% (active) with HT29 colon; 31.2% with SNB-19 CNS; 15.3% with U251 CNS; 31.7% in the experiment with PC-3 prostate; 11.8% in the experiment on SK-MEL-5 melanoma; 39.8% in the experiment on UACC-62 melanoma. Also, the growth in the experiment with LOX IMVI melanoma is 28.2%; in the experiment with SK-MEL-2 melanoma, 89%; with EKVX NSCLC it was 34.3%; in the experiment with SN12C renal, 33.5%; in the experiment with UO-31 renal it was 49.7%; in the experiment with TK-10 renal, 45%. The growth with ACHN renal was 42.8%; with CAKI-1 renal, 21.1%; in the experiment on A498 renal, 17.2%; in the experiment on CCRF-CEM leukemia, 17.2%; in the experiment on MOLT-4 leukemia it was 20.6%; in the experiment with SR leukemia it was 33.1%.
Consider `CSc1nc2c(c(=O)[nH]1)N=C1c3ccccc3C(=O)C1C(c1ccc(F)cc1)N2` (configuration not stated), for which the growth was 18% in the experiment with HT29 colon; 61.6% with SNB-19 CNS; 58.8% with U251 CNS; 69.3% in the experiment on PC-3 prostate; 39.8% in the experiment with SK-MEL-5 melanoma; 43.1% in the experiment on UACC-62 melanoma. Moreover, the growth in the experiment with LOX IMVI melanoma is 62%; with SK-MEL-28 melanoma it was 83.5%; in the experiment with SK-MEL-2 melanoma, 72.1%; in the experiment with EKVX NSCLC it was 74.8%; with SN12C renal, 87.7%; with UO-31 renal, 62.8%. The growth in the experiment on TK-10 renal is 78.2%; in the experiment with ACHN renal, 59.1%; with CAKI-1 renal, 25.8%; in the experiment on A498 renal, 88.2%; in the experiment with CCRF-CEM leukemia, 52.5%; with MOLT-4 leukemia it was 76%. For the same molecule, in the experiment on SR leukemia, the growth is 31.5%.
On to `COc1ccc(C2C3=C(COC3=O)N(CCO)c3cc4c(cc32)CCC4)cc1` (configuration not stated), for which the growth in the experiment with HT29 colon was 15.4%; with SNB-19 CNS, 62.2%; in the experiment on U251 CNS, 42%; in the experiment on PC-3 prostate it was 54.6%; with SK-MEL-5 melanoma it was 35.7%; with UACC-62 melanoma, 48.3%. Moreover, the growth was 51% in the experiment with LOX IMVI melanoma; 77.9% with SK-MEL-2 melanoma; 66.7% with EKVX NSCLC; 95.1% in the experiment on SN12C renal; 75.7% in the experiment on UO-31 renal; 77.9% with TK-10 renal. Besides, the growth with ACHN renal was 67.7%; in the experiment on CAKI-1 renal, 48%; in the experiment on A498 renal, 73.2%; in the experiment with CCRF-CEM leukemia, 64.3%; with MOLT-4 leukemia, 45.4%; in the experiment with SR leukemia, 35.8%.
